Cruzain noTriton – qHTS Assay for Promiscuous and Specific Inhibitors of Cruzain (without detergent); Cruzipain (Trypanosoma cruzi), P25779; purified cruzain, Z-FR-AMC fluorescence, no detergent; Potency, µM, without a hit: max response, negative = inhibition, most hits filed as inhibitors; hit rate 2.3% among 200,000; AID 1476, 2009;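 also: plate controls were enzyme without inhibitor for no effect and buffer without enzyme for full effect; nearly all actives have a fitted effect of over 40% in size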
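Detergent-free condition (0.00005% Triton X-100) in acetate buffer pH 5.5 with DTT. 1.5 nM enzyme and compound were pre-mixed 15 min, then 2 uM Z-FR-AMC substrate added; reaction progress from fluorescence change between first and third reads (60 s).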
Cruzain Triton – qHTS Assay for Promiscuous and Specific Inhibitors of Cruzain (with detergent); Cruzipain (Trypanosoma cruzi), P25779; purified cruzain, Z-FR-AMC fluorescence, 0.01% Triton; Potency, µM, without a hit: max response, negative = inhibition, actives largely listed as inhibitors; hit rate 0.43% among 200,000; AID 1478, 2009;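 also: plate controls were neutral wells for no effect and buffer without enzyme for full effect; nearly all actives have a fitted effect of over 40% in size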
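Compounds were screened in titration against cruzain (1.5 nM) with 0.01% Triton X-100 to counter colloidal aggregation. Activity was the AMC fluorescence increase over 60 s after adding 2 uM Z-FR-AMC at pH 5.5.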
Giardia FBPA inh-1 – qHTS Assay for Inhibitors of Fructose-1,6-bisphosphate Aldolase from Giardia Lamblia; A8B2U2; purified Giardia FBPA; Potency, µM (series often up to 59.6 µM), without a hit: top-dose activity, negative = inhibition, hits mostly inhibitors; hit rate 0.71% among 290,000; AID 2451, 2010; also: nearly all actives have a fitted effect of over 55% in size
Target sequence (A8B2U2 whole entry, looked up): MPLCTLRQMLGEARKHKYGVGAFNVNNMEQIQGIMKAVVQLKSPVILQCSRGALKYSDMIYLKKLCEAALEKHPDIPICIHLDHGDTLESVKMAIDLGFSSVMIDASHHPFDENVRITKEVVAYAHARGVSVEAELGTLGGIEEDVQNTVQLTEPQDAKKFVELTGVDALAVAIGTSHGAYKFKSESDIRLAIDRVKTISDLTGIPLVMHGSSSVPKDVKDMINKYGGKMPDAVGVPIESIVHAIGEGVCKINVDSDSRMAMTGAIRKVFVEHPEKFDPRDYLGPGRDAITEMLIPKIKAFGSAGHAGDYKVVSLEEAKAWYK
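40 nM FBPA preincubated 10 min at RT with compound (up to 57.5 uM final), then substrate plus GAPDH/TPI/NAD/arsenate coupling and diaphorase/resazurin added. Fluorescence read after 20 min at RT, 525/598 nm.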
Giardia growth – qHTS Assay for Inhibitors of Fructose-1,6-bisphosphate Aldolase from Giardia Lamblia: Giardia lamblia growth inhibition; Giardia lamblia trophozoite growth inhibition; hit rate 5% among 1,500; shares compounds with Giardia FBPA inh-1; Potency, µM (top dose mostly 57.5 µM), inactives show at the highest dose activity change, negative = inhibition, most hits filed as inhibitors; AID 2785, 2010;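 also: trophozoites exposed to compound for 48 h at 37 °C; nearly all actives have a fitted effect of over 70% in size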
Mammal cell tox – qHTS Assay for Inhibitors of Fructose-1,6-bisphosphate Aldolase from Giardia Lamblia: Mammalian cellular toxicity; shares compounds with Giardia FBPA inh-1; mammalian cell viability counter-screen, qHTS; Potency, µM (series often up to 57.5 µM), for the others: at the top dose viability change, negative = toxicity, hits mostly inhibitors; hit rate 4% among 1,500; AID 2786, 2010;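 also: Chinese hamster ovary cells used as mammalian cytotoxicity surrogate; viability measured as cellular ATP by luminescence; compound exposure lasted 48 h before reading; nearly all actives have a fitted effect of over 60% in size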
Giardia FBPA inh-2 – qHTS Assay for Inhibitors of Fructose-1,6-bisphosphate Aldolase from Giardia Lamblia: Primary screen confirmation; shares compounds with Giardia FBPA inh-1; purified Giardia aldolase enzyme activity, qHTS; Potency, µM (series often up to 57.5 µM), without a hit: top-dose activity change, negative = inhibition, most hits filed as inhibitors; hit rate 5% among 1,500; AID 2787, 2010; also: nearly all actives have a fitted effect of over 45% in size
Rabbit aldolase – qHTS Assay for Inhibitors of Fructose-1,6-bisphosphate Aldolase from Giardia Lamblia: Rabbit FBPA Selectivity | hit rate 4% among 1,500 | Rabbit muscle FBPA enzyme inhibition, selectivity counter-screen | AID 2794, 2010 | shares compounds with Giardia FBPA inh-1 | Potency, µM (highest dose often 57.5 µM), for inactives: top-dose activity, negative = inhibition, actives largely listed as inhibitors; also: nearly all actives have a fitted effect of over 60% in size
Target sequence (P00883 whole entry, looked up): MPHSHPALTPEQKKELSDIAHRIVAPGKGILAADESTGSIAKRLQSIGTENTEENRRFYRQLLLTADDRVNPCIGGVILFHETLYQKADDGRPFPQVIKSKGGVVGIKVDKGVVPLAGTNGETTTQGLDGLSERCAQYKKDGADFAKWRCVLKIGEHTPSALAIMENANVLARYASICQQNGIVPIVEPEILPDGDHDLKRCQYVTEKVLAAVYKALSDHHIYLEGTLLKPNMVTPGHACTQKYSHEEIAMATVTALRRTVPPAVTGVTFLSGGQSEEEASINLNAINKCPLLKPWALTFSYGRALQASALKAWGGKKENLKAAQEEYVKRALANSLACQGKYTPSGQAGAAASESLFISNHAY
GAPDH coupling – qHTS Assay for Inhibitors of Fructose-1,6-bisphosphate Aldolase from Giardia Lamblia: Coupling assay counterscreen confirmation | shares compounds with Giardia FBPA inh-1 | GAPDH coupling enzyme counterscreen, biochemical, qHTS | Potency, µM (titrated, usually from 57.5 µM), for inactives: top-dose activity change, negative = inhibition, hits mostly inhibitors | hit rate 6% among 1,500; also: nearly all actives have a fitted effect of over 55% in size
* hit, by the source's call; [ ] = another dose, or the depositor's remark. Many of the other results were omitted from the sample, so hits are more common in it than they were. Calls follow the shape of the dose curve; as a rule, active = well fitted curve in the direction sought with a large enough effect; inconclusive = small, poorly fitted or top-dose-only effect, or another doubt; inactive = no such curve, though single readings can be large; an effect the other way counts as inactive or inconclusive. Unless noted, % is scaled to controls: 0 for no effect and ±100 for the full control effect; potency is read from the fitted curve at half-maximal effect.

Nc1ccc(-c2nc3ccc(N)cc3[nH]2)cc1 was read as Giardia FBPA inh-1 -6%.
Screening CC(=O)N1CCN(Cc2nc3cc(NC(=O)COc4cccc(C)c4)ccc3n2C)CC1 returned Giardia FBPA inh-1 20µM*, Giardia growth inconclusive, Mammal cell tox 5%, Giardia FBPA inh-2 -8%, Rabbit aldolase 11% and GAPDH coupling 3%.
Screening Cc1nc2c(C(=O)NCc3ccccc3Cl)c[nH]n2c(=O)c1Cc1cccc(Cl)c1 returned Cruzain noTriton -20% and Cruzain Triton -21%.
Screening COc1ccc(-n2ncc3c2ncn2nc(Cc4ccccc4)nc32)cc1 returned Cruzain noTriton -10% and Cruzain Triton -1%.
`COC(=O)CCN(Cc1ccco1)S(=O)(=O)c1ccc(F)cc1Br` gave Giardia FBPA inh-1 -7%.
S=C(Nc1nc2c(s1)CCCC2)NC1CC1 was read as Giardia FBPA inh-1 14µM*, Giardia growth -13%, Mammal cell tox 3%, Giardia FBPA inh-2 3%, Rabbit aldolase 2% and GAPDH coupling 2%.
For CC[C@H](C)[C@H](NC(=O)CNC(=O)[C@H](CCCNC(=N)N)NC(=O)[C@H](CO)NC(=O)[C@H](C)NC(=O)[C@H](Cc1ccc(O)cc1)NC(=O)[C@H](Cc1c[nH]c2ccccc12)NC(=O)[C@H](C)NC(=O)[C@@H]1CCCN1C(=O)[C@H](CC(N)=O)NC(=O)[C@@H](NC(=O)[C@H](CC(=O)O)NC(=O)[C@@H]1CCCN1C(=O)[C@@H](NC(=O)[C@H](CCCNC(=N)N)NC(=O)[C@@H](NC(=O)[C@H](CCC(=O)O)NC(=O)[C@H](CCSC)NC(=O)[C@H](CO)NC(=O)[C@H](Cc1cnc[nH]1)NC(=O)[C@H](CCCNC(=N)N)NC(=O)[C@H](Cc1cnc[nH]1)NC(=O)[C@@H](NC(=O)[C@H](CCCNC(=N)N)NC(=O)[C@@H](N)CO)[C@@H](C)O)[C@@H](C)CC)[C@@H](C)O)[C@@H](C)CC)C(=O)N[C@@H](CCCNC(=N)N)C(=O)N1CCC[C@H]1C(=O)N[C@H](C(=O)NCC(=O)N[C@@H](CCCNC(=N)N)C(=O)N[C@@H](Cc1ccccc1)C(N)=O)C(C)C the results were Giardia FBPA inh-1 3%.
For CN1CCN(C(=S)NC(=O)c2ccc(-c3ccccc3)cc2)CC1 the results were Giardia FBPA inh-1 18µM*, Giardia growth -11%[10.4 µM], Mammal cell tox 2%, Giardia FBPA inh-2 6%, Rabbit aldolase 12% and GAPDH coupling -5%.
For O=[N+]([O-])c1ccc(O)c(/C=N/Nc2ccccn2)c1 the results were Cruzain noTriton inconclusive, Cruzain Triton 4%, Giardia FBPA inh-1 5µM*, Giardia growth inconclusive, Mammal cell tox 20µM*, Giardia FBPA inh-2 inconclusive, Rabbit aldolase 4% and GAPDH coupling -28%.
CC(C)C(=O)N1c2ncnn2C2(CCCCC2)[C@@H]2CCCC[C@@H]21 was read as Cruzain noTriton 14% and Cruzain Triton -2%.
`O=C1CN(C(=O)c2ccc(S(=O)(=O)N3CCCCC3)cc2)C(c2ccc(F)cc2)c2cc(Br)ccc2N1` (stereo not drawn) gave Cruzain noTriton -19% and Cruzain Triton -2%.
For CCOCN(C(=O)Cn1cnc2cc(C)c(C)cc21)c1c(C)cccc1CC the results were Cruzain noTriton inconclusive and Cruzain Triton -8%.
O=C1/C(=C/c2ccc(N3CCCC3)cc2)NC(=S)N1C1CC1 was read as Cruzain noTriton 4%, Cruzain Triton -5% and Giardia FBPA inh-1 0%.
Cn1c(=O)[nH]c2cc(-c3noc(-c4ccc(F)cc4)n3)ccc21 was read as Cruzain noTriton 10% and Cruzain Triton 0%.
For CC(C)c1nn2c(=O)cc(COC(=O)c3ccccc3NC(=O)C3CCCCC3)nc2s1 the results were Cruzain noTriton -15% and Cruzain Triton 0%.
O=C(Nc1ccc(Nc2ccccc2)cc1)c1ccc(F)cc1 was read as Giardia FBPA inh-1 5%.
CCN1CCN(Cc2c(O)ccc3c(C)c(-c4ccc(OC)cc4)c(=O)oc23)CC1 was read as Cruzain noTriton -11% and Cruzain Triton -2%.
CCN(CC(=O)Nc1cccc(OC)c1)CC(=O)Nc1ccc(C)cc1Cl was read as Giardia FBPA inh-1 16µM*, Giardia growth 17%[10.4 µM], Mammal cell tox -4%, Giardia FBPA inh-2 0%, Rabbit aldolase -1% and GAPDH coupling 7%.
`CCOC(=O)CSC1=C(C#N)C(C)C2=C(CCCC2=O)N1` (stereo not drawn) gave Cruzain noTriton -7%, Cruzain Triton -5%, Giardia FBPA inh-1 16µM*, Giardia growth -12%[10.4 µM], Mammal cell tox -12%, Giardia FBPA inh-2 -8%, Rabbit aldolase 1% and GAPDH coupling 6%.
`Cc1ccccc1C(=O)NN1C(=O)CSC1=S` gave Cruzain noTriton 17%, Cruzain Triton -5% and Giardia FBPA inh-1 -22%.
`CC[C@H](C)[C@H](NC(=O)[C@H](C)NC(=O)[C@@H](N)C(C)C)C(=O)N[C@H](C(=O)N[C@H](C(=O)N[C@@H](CC(C)C)C(=O)N[C@H](C(=O)N[C@@H](CCCCN)C(=O)O)C(C)C)C(C)C)[C@@H](C)O` gave Giardia FBPA inh-1 8%.
Screening CCOC(=O)C(C)Sc1nc(-c2ccccn2)ncc1OC (stereo not drawn) returned Giardia FBPA inh-1 16µM*, Giardia growth inconclusive, Mammal cell tox -28%, Giardia FBPA inh-2 -12%, Rabbit aldolase -11% and GAPDH coupling inconclusive.
Screening CC(=O)Nc1ccc(-c2csc(NCc3ccccc3)n2)cc1 returned Giardia FBPA inh-1 -7%.
`O=C(O)c1ncn(Cc2ccccc2)c1C(=O)O` gave Cruzain noTriton -1%, Cruzain Triton -10%, Giardia FBPA inh-1 7.9µM*, Giardia growth inconclusive, Mammal cell tox -4%, Giardia FBPA inh-2 7%, Rabbit aldolase 3% and GAPDH coupling 6%.
For Cc1ccc(C(=O)Nc2nc(C)c(C(=O)N(C)C)s2)o1 the results were Giardia FBPA inh-1 -9%.
Cc1ccccc1Nc1oc(-c2ccccc2)nc1-c1cccc2ccccc12 was read as Cruzain noTriton -19%, Cruzain Triton -2% and Giardia FBPA inh-1 -1%.
Screening COc1ccc(CC(=O)N2CCc3cc(OC)c(OC)cc3C2COc2cc(C)cc(C)c2)cc1OC (stereo not drawn) returned Cruzain noTriton inconclusive and Cruzain Triton -1%.
For Cc1ccc(-n2nc(C(=O)N(C)c3ccccc3Cl)c3c4ccccc4n(C)c3c2=O)cc1 the results were Cruzain noTriton -17% and Cruzain Triton -1%.
CCC1(C)Cc2ccccc2-c2nc(NN)[nH]c(=O)c21 (stereo not drawn) was read as Giardia FBPA inh-1 22µM*, Giardia growth 23%, Mammal cell tox 2%, Giardia FBPA inh-2 1%, Rabbit aldolase -23% and GAPDH coupling -27%.
Screening CS(=O)(=O)n1nc(OC(=O)c2cccs2)cc1N returned Giardia FBPA inh-1 6%.
`CC(=O)Nc1ccc(Nc2nc(-c3sc(NC(C)=O)nc3C)cs2)cc1` gave Giardia FBPA inh-1 -18%.

Assay outcomes from PubChem.
